The target of this assay is furin, P09958. Put plainly: furin cleavage Z-score vs untreated control; higher = more cleavage, active = 3.5 or more, inactive = 1 or less, 8 variable residues between constant flanks. In a few lines:
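Magnetic beads held 8-mer peptides by the N-terminus, each fused to a cDNA oligonucleotide, and purified furin was added for 7.5, 15 or 30 min. Released DNA was sequenced after PCR adapter tagging. The cleavage Z-score is the log count relative to furin-free reactions, lowess-adjusted and divided by median absolute deviation.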

Experimental findings from the supplement of paper PMC3545927 are described below.

Some of the results follow. No count for the full screen is at hand.
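Also: purified furin at 1:10 enzyme:substrate in 50 mM HEPES pH 7.5.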

Chain of furin, P09958 (P09958 whole entry, the tested form may be a part): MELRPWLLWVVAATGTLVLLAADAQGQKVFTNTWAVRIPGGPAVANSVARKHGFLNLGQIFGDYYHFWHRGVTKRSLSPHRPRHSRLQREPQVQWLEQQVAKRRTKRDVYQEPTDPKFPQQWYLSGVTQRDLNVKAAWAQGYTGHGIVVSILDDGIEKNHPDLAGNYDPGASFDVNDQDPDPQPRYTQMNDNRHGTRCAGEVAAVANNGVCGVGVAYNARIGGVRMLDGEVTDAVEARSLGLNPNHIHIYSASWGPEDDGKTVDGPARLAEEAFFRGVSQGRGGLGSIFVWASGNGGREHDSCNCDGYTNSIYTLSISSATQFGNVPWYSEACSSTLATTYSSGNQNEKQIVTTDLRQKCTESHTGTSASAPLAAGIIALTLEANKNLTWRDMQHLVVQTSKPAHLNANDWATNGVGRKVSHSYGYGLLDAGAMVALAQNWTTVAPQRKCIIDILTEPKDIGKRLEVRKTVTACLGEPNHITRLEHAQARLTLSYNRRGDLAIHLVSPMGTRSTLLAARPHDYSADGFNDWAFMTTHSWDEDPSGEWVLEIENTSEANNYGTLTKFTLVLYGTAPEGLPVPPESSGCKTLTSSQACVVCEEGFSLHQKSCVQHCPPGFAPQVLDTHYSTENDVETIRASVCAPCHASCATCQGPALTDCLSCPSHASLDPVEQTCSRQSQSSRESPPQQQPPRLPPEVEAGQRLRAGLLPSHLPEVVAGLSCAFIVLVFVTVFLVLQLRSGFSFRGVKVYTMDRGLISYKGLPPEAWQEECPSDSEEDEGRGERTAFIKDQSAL

For the sequence CAMEEKSQHLAGNASASA [HC11], the “furin cleavage Z-score” value (7.5 min) was 0.661 (inactive), the “furin cleavage Z-score” value (15 min) was -0.101 (inactive) and the “furin cleavage Z-score” value (30 min) is 0.52 (inactive).
For CATTPQSGSWAGNASASA [HC59], in that order: -0.528 (inactive), -0.454 (inactive) and -0.569 (inactive).
For CAGFTKVCGAAGNASASA [HC440], in that order: 0.851 (inactive), 0.701 (inactive) and -1.33 (inactive).
For CANSSIVYEAAGNASASA [HC265], in that order: 0.639 (inactive), -1.3 (inactive) and -0.329 (inactive).
For CAEVVTSGWVAGNASASA [HC2216], the “furin cleavage Z-score” value reads like this: (7.5 min) 0.374 (inactive); (15 min) -0.391 (inactive); (30 min) -0.0659 (inactive).
Taken in the same sequence, the figures for CAGRERMAREAGNASASA [FS-332] were 5.27 (active), 6.35 (active) and 5.57 (active).
In the case of CARVARHAAPAGNASASA [FS-2193], the “furin cleavage Z-score” value runs as follows: (7.5 min) 7.61 (active); (15 min) 8.49 (active); (30 min) 8.42 (active).
For CARVDRDVAPAGNASASA [FS-2616], in that order: 0.776 (inactive), -0.0435 (inactive) and 0.369 (inactive).
Taken in the same sequence, the figures for CARQAEVIAPAGNASASA [HC1031] were 0.765 (inactive), 1.4 and -0.146 (inactive).
For CAGTPCSGSWAGNASASA [HC1836], the “furin cleavage Z-score” value runs as follows: (7.5 min) -0.934 (inactive); (15 min) -0.454 (inactive); (30 min) -1.18 (inactive).
Taken in the same sequence, the figures for CAPQARVAIKAGNASASA [HC1494] were 0.98 (inactive), -0.346 (inactive) and 1.74.
For CAGREILLGPAGNASASA [HC664], in that order: -0.781 (inactive), -0.532 (inactive) and 0.339 (inactive).
In the case of CARVARVAREAGNASASA [FS-1799], the “furin cleavage Z-score” value by setting is: (7.5 min) 7.74 (active); (15 min) 5.71 (active); (30 min) 5.82 (active).
For CAGRGRERRWAGNASASA [FS-333], in that order: 6.35 (active), 9.27 (active) and 8.33 (active).
For CARVARVRGGAGNASASA [FS-1938], in that order: -0.221 (inactive), -0.337 (inactive) and -1.51 (inactive).
Taken in the same sequence, the figures for CAGRGRGGGGAGNASASA [NG4] were 0.497 (inactive), -0.137 (inactive) and 0.673 (inactive).
With CADFERKAREAGNASASA [FS-222], the “furin cleavage Z-score” value was 0.924 (inactive) (7.5 min), 0.123 (inactive) (15 min) and 0.387 (inactive) (30 min).
For CAEVVISTWVAGNASASA [HC125], in that order: 0.441 (inactive), -0.457 (inactive) and -1.26 (inactive).
Taken in the same sequence, the figures for CACGAEITGHAGNASASA [HC1176] were -2.29 (inactive), -1.09 (inactive) and -4.52 (inactive).
For CAEVPCHAPSAGNASASA [HC2363], in that order: 0.635 (inactive), 1.02 and 0.728 (inactive).
Take CARQGRVISVAGNASASA [FS-2168]: the “furin cleavage Z-score” value runs as follows: (7.5 min) -2.08 (inactive); (15 min) -0.187 (inactive); (30 min) 0.163 (inactive).
As for CARVARERRWAGNASASA [FS-292], the “furin cleavage Z-score” value (7.5 min) was 7.91 (active), the “furin cleavage Z-score” value (15 min) was 11.7 (active) and the “furin cleavage Z-score” value (30 min) is 9.72 (active).
For CAEVPCHRPWAGNASASA [HC2408], in that order: -0.0166 (inactive), 0.18 (inactive) and 0.457 (inactive).
Taken in the same sequence, the figures for CARPGRPARVAGNASASA [FS-1159] were -0.325 (inactive), -0.113 (inactive) and -0.65 (inactive).
Consider CARIERVARVAGNASASA [FS-187], for which the “furin cleavage Z-score” value is 2.36 (7.5 min), 1.28 (15 min) and 4.15 (active) (30 min).
Taken in the same sequence, the figures for CARIERVIGAAGNASASA [FS-2212] were 0.267 (inactive), -1.07 (inactive) and 0.338 (inactive).
Take CARQGRIARVAGNASASA [FS-1608]: the “furin cleavage Z-score” value is 4.13 (active) (7.5 min), 2.36 (15 min) and 3.61 (active) (30 min).
For CAFCTTPCSGAGNASASA [HC1947], in that order: 1.42, -0.358 (inactive) and -1.43 (inactive).
